Test results: PubChem BioAssay AID1159580 (chemical genetic matrix, 2015)
Hit rate of the full screen: of about 5,500 compounds, about 2,000 (36%) were called active. Another 18% or so got no clear call; they are omitted. No stated cut-off is given here; in the data, active means normalized growth mostly below about 0.91 (no sharp cut-off); inconclusive means no clear call, values can overlap the other calls; inactive means mostly above about 0.92. This is one part of the list.

Experiment: chemical genetic growth profiling, strain panel (AID 1159580);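 further: tested at 20 µM; growth read once vehicle control cultures reached saturation at 30 °C; 1 = growth at the plate median or of vehicle wells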
Conditions: S. cerevisiae deletion strains, growth OD
[1] = locus YAL021C, strain ccr4, stronger effect = lower value
[2] = locus YAL026C, strain drs2, stronger effect = lower value
[3] = locus YAL030W, strain snc1, stronger effect = lower value
[4] = locus YBL061C, strain skt5, stronger effect = lower value
[5] = locus YBR009C, strain hhf1, stronger effect = lower value
[6] = locus YBR023C, strain chs3, stronger effect = lower value
[7] = locus YBR171W, strain sec66, stronger effect = lower value
[8] = locus YBR231C, strain swc5, stronger effect = lower value
[9] = locus YBR279W, strain paf1, stronger effect = lower value
[10] = locus YCL011C, strain gbp2, stronger effect = lower value
[11] = locus YCL016C, strain dcc1, stronger effect = lower value
[12] = locus YCL061C, strain MRC1, stronger effect = lower value
[13] = locus YCL069W, strain vba3, stronger effect = lower value
[14] = locus YCR088W, strain abp1, stronger effect = lower value
[15] = locus YDL005C, strain med2, stronger effect = lower value
[16] = locus YDL040C, strain nat1, stronger effect = lower value
[17] = locus YDR001C, strain nth1, stronger effect = lower value
[18] = locus YDR069C, strain doa4, stronger effect = lower value
[19] = locus YDR137W, strain rgp1, stronger effect = lower value
[20] = locus YDR159W, strain sac3, stronger effect = lower value
[21] = locus YDR297W, strain sur2, stronger effect = lower value
[22] = locus YDR334W, strain swr1, stronger effect = lower value
[23] = locus YDR335W, strain msn5, stronger effect = lower value
[24] = locus YDR392W, strain spt3, stronger effect = lower value
[25] = locus YEL003W, strain gim4, stronger effect = lower value
[26] = locus YEL037C, strain rad23, stronger effect = lower value
[27] = locus YEL061C, strain CIN8 (second series), stronger effect = lower value
[28] = locus YER015W, strain faa2, stronger effect = lower value
[29] = locus YER016W, strain bim1, stronger effect = lower value
[30] = locus YER111C, strain swi4, stronger effect = lower value
[31] = locus YER155C, strain BEM2 (second series), stronger effect = lower value
[32] = locus YFR010W, strain ubp6, stronger effect = lower value
[33] = locus YGL167C, strain pmr1, stronger effect = lower value
[34] = locus YGL173C, strain kem1, stronger effect = lower value
[35] = locus YGL227W, strain vid30, stronger effect = lower value
[36] = locus YGL240W, strain doc1, stronger effect = lower value
[37] = locus YGL253W, strain hxk2, stronger effect = lower value
[38] = locus YHR013C, strain ard1, stronger effect = lower value
[39] = locus YHR027C, strain rpn1, stronger effect = lower value
[40] = locus YHR030C, strain SLT2, stronger effect = lower value
[41] = locus YHR079C, strain IRE1, stronger effect = lower value
[42] = locus YHR142W, strain chs7, stronger effect = lower value
[43] = locus YJL092W, strain hpr5, stronger effect = lower value
[44] = locus YJL095W, strain BCK1 (second series), stronger effect = lower value
[45] = locus YJL095W, strain BCK1, stronger effect = lower value
[46] = locus YJL115W, strain asf1, stronger effect = lower value
[47] = locus YJL129C, strain trk1, stronger effect = lower value
[48] = locus YJL154C, strain vps35, stronger effect = lower value
[49] = locus YJL164C, strain tpk1, stronger effect = lower value
[50] = locus YJL166W, strain qcr8, stronger effect = lower value
[51] = locus YJL187C, strain SWE1, stronger effect = lower value
[52] = locus YJR066W, strain TOR1, stronger effect = lower value
[53] = locus YKL160W, strain elf1, stronger effect = lower value
[54] = locus YKR026C, strain gcn3, stronger effect = lower value
[55] = locus YKR091W, strain srl3, stronger effect = lower value
[56] = locus YLL001W, strain dnm1, stronger effect = lower value
[57] = locus YLL026W, stronger effect = lower value
[58] = locus YLL041C, strain sdh2, stronger effect = lower value
[59] = locus YLR027C, strain aat2, stronger effect = lower value
[60] = locus YLR113W, strain HOG1, stronger effect = lower value
[61] = locus YLR221C, strain rsa3, stronger effect = lower value
[62] = locus YLR258W, strain gsy2, stronger effect = lower value
[63] = locus YLR262C, strain YPT6 (second series), stronger effect = lower value
[64] = locus YLR320W, strain mms22, stronger effect = lower value
[65] = locus YLR342W, strain FKS1, stronger effect = lower value
[66] = locus YLR357W, strain rsc2, stronger effect = lower value
[67] = locus YLR370C, strain arc18, stronger effect = lower value
[68] = locus YLR384C, strain iki3, stronger effect = lower value
[69] = locus YML120C, strain ndi1, stronger effect = lower value
[70] = locus YMR058W, strain fet3, stronger effect = lower value
[71] = locus YMR125W, strain sto1, stronger effect = lower value
[72] = locus YMR129W, stronger effect = lower value
[73] = locus YMR205C, strain PFK2, stronger effect = lower value
[74] = locus YMR231W, strain pep5, stronger effect = lower value
[75] = locus YNL071W, strain lat1, stronger effect = lower value
[76] = locus YNL183C, strain NPR1, stronger effect = lower value
[77] = locus YNL209W, strain ssb2, stronger effect = lower value
[78] = locus YNL248C, strain rpa49, stronger effect = lower value
[79] = locus YNL322C, strain KRE1 (second series), stronger effect = lower value
[80] = locus YNR049C, strain mso1, stronger effect = lower value
[81] = locus YOR001W, strain rrp6, stronger effect = lower value
[82] = locus YOR070C, strain gyp1, stronger effect = lower value
[83] = locus YOR080W, strain dia2, stronger effect = lower value
[84] = locus YOR083W, strain WHI5, stronger effect = lower value
[85] = locus YOR106W, strain vam3, stronger effect = lower value
[86] = locus YOR231W, strain MKK1, stronger effect = lower value
[87] = locus YOR265W, strain rbl2, stronger effect = lower value
[88] = locus YOR270C, strain vph1, stronger effect = lower value
[89] = locus YOR290C, strain snf2, stronger effect = lower value
[90] = locus YPL051W, strain arl3, stronger effect = lower value
[91] = locus YPL078C, strain atp4, stronger effect = lower value
[92] = locus YPL106C, strain sse1, stronger effect = lower value
[93] = locus YPL240C, strain hsp82, stronger effect = lower value
[94] = locus YPL256C, strain CLN2, stronger effect = lower value
[95] = locus YAL040C, strain CLN3, stronger effect = lower value
[96] = locus YCL061C, strain MRC1 (second series), stronger effect = lower value
[97] = locus YDR150W, strain NUM1, stronger effect = lower value
[98] = locus YDR363W, strain ESC2, stronger effect = lower value
[99] = locus YER002W, strain NOP16, stronger effect = lower value
[100] = locus YGR078C, strain PAC10, stronger effect = lower value
[101] = locus YMR307W, strain GAS1, stronger effect = lower value
[102] = locus YNL175C, strain NOP13, stronger effect = lower value
[103] = locus YNL197C, strain WHI3, stronger effect = lower value
[104] = locus YNL224C, strain SQS1, stronger effect = lower value
[105] = locus YOR083W, strain WHI5 (second series), stronger effect = lower value

Measured: normalized growth

NC(=O)C(c1ccccc1)(c1ccccc1)C1CCN(CCc2ccc3c(c2)CCO3)C1 (centres undefined)
inactive: [1] 1.01 | [2] 1.02 | [3] 1.03 | [4] 1.01 | [5] 1.04 | [6] 1.02 | [7] 1.04 | [8] 0.976 | [9] 1.02 | [10] 1.03 | [11] 1.03 | [12] 1.02 | [13] 1.02 | [14] 1.02 | [15] 1.02 | [16] 1.03 | [17] 1.02 | [18] 1.04 | [19] 1.1 | [20] 1.03 | locus YDR195W, strain ref2 1.04 | [21] 1.02 | [22] 1.03 | [23] 1.01 | [24] 0.996 | [25] 1.03 | [26] 1.02 | [27] 1.01 | [28] 1.02 | [29] 1.04 | [30] 1.02 | [31] 1.04 | [32] 1.02 | [33] 1.02 | [34] 1.02 | [35] 1.01 | [36] 1.01 | [37] 1.02 | [38] 1.01 | [39] 1.03 | [40] 1.05 | [41] 1.05 | [42] 1 | [43] 1.01 | [44] 1.03 | [45] 0.986 | [46] 1.02 | [47] 0.999 | [48] 1.03 | [49] 1.04 | [50] 1.03 | [51] 1.02 | [52] 0.997 | [53] 1.02 | [54] 1.02 | [55] 1.02 | [56] 1.03 | [57] 1.02 | [58] 1.03 | [59] 1.03 | [60] 1.01 | [61] 1.02 | [62] 1.04 | [63] 1.08 | [64] 1.01 | [65] 1.02 | [66] 0.966 | [67] 1.01 | [68] 1.03 | [69] 1.01 | [70] 1.02 | [71] 1.01 | [72] 1.02 | [73] 1.03 | [74] 1.02 | [75] 1.01 | [76] 0.997 | [77] 1.02 | [78] 1.03 | [79] 1.04 | [80] 1.02 | [81] 1.03 | [82] 1.03 | [83] 1.01 | [84] 1 | [85] 1.01 | [86] 1.04 | [87] 1.05 | [88] 1.02 | [89] 1.08 | [90] 1.04 | [91] 1.01 | [92] 1.05 | [93] 1.03 | [94] 1.06

Nc1c(S(=O)(=O)O)cc(Nc2ccc(Nc3nc(Cl)nc(Nc4ccc(S(=O)(=O)O)cc4)n3)c(S(=O)(=O)O)c2)c2c1C(=O)c1ccccc1C2=O
inactive: locus YAL013W, strain DEP1, stronger effect = lower value 0.977 | [95] 1.09 | [96] 1.01 | [97] 1.03 | [98] 1.01 | [99] 1.03 | [100] 1.04 | [101] 1.05 | locus YNL128W, strain TEP1, stronger effect = lower value 1.03 | [102] 1.03 | [103] 1.04 | [104] 1.04 | locus YNL322C, strain KRE1, stronger effect = lower value 1.01 | [105] 1.04 | locus YPL241C, strain CIN2, stronger effect = lower value 1.02

CC(=O)O[C@H]1[C@@H]2[C@@H](OC(=O)Cc3ccccc3)[C@@H](C)C[C@]2(OC(C)=O)C(=O)/C(C)=C/[C@H]2[C@H](CC[C@@]13CO3)C2(C)C
active: [75] 0.914
inactive: [1] 0.975 | [2] 0.985 | [3] 0.986 | [4] 0.984 | [5] 1 | [6] 0.982 | [7] 0.976 | [8] 0.988 | [9] 0.983 | [10] 0.979 | [11] 0.989 | [12] 0.992 | [13] 0.991 | [14] 0.992 | [15] 0.976 | [16] 0.978 | [17] 0.985 | [18] 0.98 | [19] 0.85 | [20] 0.977 | locus YDR195W, strain ref2 1.01 | [21] 0.97 | [22] 0.934 | [23] 0.978 | [24] 0.84 | [25] 0.981 | [26] 0.987 | [27] 0.984 | [28] 0.989 | [29] 0.979 | [30] 0.992 | [31] 0.984 | [32] 0.977 | [33] 0.97 | [34] 0.958 | [35] 0.99 | [36] 0.99 | [37] 0.974 | [38] 0.926 | [39] 0.983 | [40] 0.988 | [41] 0.981 | [42] 0.958 | [43] 0.97 | [44] 0.977 | [45] 0.989 | [46] 0.969 | [47] 0.941 | [48] 0.993 | [49] 0.982 | [50] 0.981 | [51] 0.988 | [52] 0.963 | [53] 0.972 | [54] 0.982 | [55] 0.985 | [56] 0.98 | [57] 0.98 | [58] 0.97 | [59] 0.975 | [60] 0.966 | [61] 0.975 | [62] 0.986 | [63] 0.878 | [64] 0.971 | [65] 0.966 | [66] 1.03 | [67] 0.987 | [68] 0.983 | [69] 0.967 | [70] 0.98 | [71] 1 | [72] 0.989 | [73] 0.984 | [74] 0.993 | [76] 0.909 | [77] 0.989 | [78] 0.98 | [79] 0.981 | [80] 0.978 | [81] 0.955 | [82] 0.985 | [83] 0.974 | [84] 0.972 | [85] 0.951 | [86] 0.961 | [87] 0.983 | [88] 0.815 | [89] 0.929 | [90] 0.958 | [91] 0.978 | [92] 1 | [93] 0.966 | [94] 0.967

C[C@@H]1O[C@@H](O[C@H]2C[C@@H](O)[C@]3(CO)[C@H]4[C@H](O)C[C@]5(C)[C@@H](C6=CC(=O)OC6)CC[C@]5(O)[C@@H]4CC[C@]3(O)C2)[C@H](O)[C@H](O)[C@H]1O
inactive: [95] 0.989 | [96] 0.996 | [97] 1 | [98] 0.984 | [99] 1.02 | [100] 0.985 | locus YGR229C, strain SMI1, stronger effect = lower value 0.993 | locus YJR075W, strain HOC1, stronger effect = lower value 0.997 | locus YMR263W, strain SAP30, stronger effect = lower value 0.996 | [101] 0.995 | [102] 1.02 | [103] 1.03 | [104] 0.988 | [105] 1
